Assay [1] concerns the target Dual specificity protein kinase CLK3 (Homo sapiens) (UniProt P49761). The following applies: at 1 µM.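 Also: each value is the mean inhibition of CLK3.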
Assay [2] concerns the target Dual specificity tyrosine-phosphorylation-regulated kinase 1A (Homo sapiens) (UniProt Q13627). The following applies: at 0.1 µM.
The target is the same in assay [3]. The following applies: at 1 µM.
For assay [4], the target named is Dual specificity tyrosine-phosphorylation-regulated kinase 1B (Homo sapiens) (UniProt Q9Y463). The following applies: at 0.1 µM.
Assay [5] shares this target. The following applies: at 1 µM.
The target of assay [6] is T1, Dual specificity tyrosine-phosphorylation-regulated kinase 2 (Homo sapiens) (UniProt Q92630).
T1 sequence (whole entry): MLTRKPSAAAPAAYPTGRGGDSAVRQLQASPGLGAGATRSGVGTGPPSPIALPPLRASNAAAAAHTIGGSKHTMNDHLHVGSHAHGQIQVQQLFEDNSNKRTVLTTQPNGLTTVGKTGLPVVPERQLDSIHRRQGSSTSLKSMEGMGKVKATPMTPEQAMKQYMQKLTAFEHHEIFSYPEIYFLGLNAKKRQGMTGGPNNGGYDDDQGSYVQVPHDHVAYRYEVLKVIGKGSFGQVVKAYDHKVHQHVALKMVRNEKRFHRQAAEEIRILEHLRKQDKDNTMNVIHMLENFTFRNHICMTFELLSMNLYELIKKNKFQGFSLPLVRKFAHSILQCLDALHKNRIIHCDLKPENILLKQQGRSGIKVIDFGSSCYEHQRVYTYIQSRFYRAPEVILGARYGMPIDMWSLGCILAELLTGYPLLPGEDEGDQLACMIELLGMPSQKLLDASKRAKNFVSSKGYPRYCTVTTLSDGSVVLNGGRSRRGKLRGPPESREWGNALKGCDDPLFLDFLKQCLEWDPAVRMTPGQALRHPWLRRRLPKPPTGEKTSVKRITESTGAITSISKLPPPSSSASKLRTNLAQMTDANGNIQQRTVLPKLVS
The following applies: at 0.1 µM.

For assay [7], the target named is T1, Dual specificity tyrosine-phosphorylation-regulated kinase 2 (Homo sapiens). The following applies: at 1 µM.
The target in assay [8] is Glycogen synthase kinase-3 alpha (Homo sapiens) (UniProt P49840). The following applies: at 0.1 µM.
For assay [9] the target is unchanged. The following applies: at 1 µM.
The target in assay [10] is Glycogen synthase kinase-3 beta (Homo sapiens) (UniProt P49841). The following applies: at 0.1 µM.
Assay [11] has the same target. The following applies: at 1 µM.
The target of assay [12] is Homeodomain-interacting protein kinase 1 (Homo sapiens) (UniProt Q86Z02). The following applies: at 0.1 µM.
The target is the same in assay [13]. The following applies: at 1 µM.
Assay [14] has as its target T2, Homeodomain-interacting protein kinase 4 (Homo sapiens) (UniProt Q8NE63).
T2 sequence (whole entry): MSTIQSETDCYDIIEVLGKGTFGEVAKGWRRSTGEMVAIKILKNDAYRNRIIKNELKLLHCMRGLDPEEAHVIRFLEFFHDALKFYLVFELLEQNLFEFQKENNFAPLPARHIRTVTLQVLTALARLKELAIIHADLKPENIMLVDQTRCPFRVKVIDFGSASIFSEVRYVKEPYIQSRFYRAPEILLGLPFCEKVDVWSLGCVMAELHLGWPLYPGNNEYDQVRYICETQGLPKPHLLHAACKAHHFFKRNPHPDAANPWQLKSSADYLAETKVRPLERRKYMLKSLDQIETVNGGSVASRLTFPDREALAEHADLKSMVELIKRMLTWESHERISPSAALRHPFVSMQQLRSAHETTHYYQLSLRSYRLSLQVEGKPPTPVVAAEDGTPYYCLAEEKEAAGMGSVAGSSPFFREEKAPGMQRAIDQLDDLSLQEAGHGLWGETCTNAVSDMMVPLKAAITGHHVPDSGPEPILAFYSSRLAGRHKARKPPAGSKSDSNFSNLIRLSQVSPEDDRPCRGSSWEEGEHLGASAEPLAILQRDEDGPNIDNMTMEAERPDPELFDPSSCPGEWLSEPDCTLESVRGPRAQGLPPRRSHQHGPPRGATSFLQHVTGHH
The following applies: at 0.1 µM.

The target in assay [15] is T2, Homeodomain-interacting protein kinase 4 (Homo sapiens). The following applies: at 1 µM.
For assay [16], the target named is Mitogen-activated protein kinase 9 (Homo sapiens) (UniProt P45984). The following applies: at 0.1 µM.
The target is the same in assay [17]. The following applies: at 1 µM.
In assay [18] the target is Mitogen-activated protein kinase 1 (Homo sapiens) (UniProt P28482). The following applies: at 0.1 µM.
The target is the same in assay [19]. The following applies: at 1 µM.
Assay [20] concerns the target Mitogen-activated protein kinase 3 (Homo sapiens) (UniProt P27361). The following applies: at 0.1 µM.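 Also: each value is a mean inhibition figure.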

Dual specificity protein kinase CLK3 (Homo sapiens), sequence (P49761 whole entry, looked up): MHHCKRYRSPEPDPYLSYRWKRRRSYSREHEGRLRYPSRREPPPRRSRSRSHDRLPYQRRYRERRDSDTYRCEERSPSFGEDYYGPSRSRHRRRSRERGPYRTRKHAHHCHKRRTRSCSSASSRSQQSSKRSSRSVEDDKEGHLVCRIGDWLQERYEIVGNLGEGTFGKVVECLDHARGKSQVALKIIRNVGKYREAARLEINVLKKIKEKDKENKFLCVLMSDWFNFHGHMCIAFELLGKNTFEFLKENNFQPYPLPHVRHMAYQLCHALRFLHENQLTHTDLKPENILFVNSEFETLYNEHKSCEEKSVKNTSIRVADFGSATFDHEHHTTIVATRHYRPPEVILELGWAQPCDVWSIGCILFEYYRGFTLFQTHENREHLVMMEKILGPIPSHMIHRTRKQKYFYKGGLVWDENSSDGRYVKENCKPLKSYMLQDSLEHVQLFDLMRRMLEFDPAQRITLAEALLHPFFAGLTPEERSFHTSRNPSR
Mitogen-activated protein kinase 3 (Homo sapiens), sequence (P27361 whole entry): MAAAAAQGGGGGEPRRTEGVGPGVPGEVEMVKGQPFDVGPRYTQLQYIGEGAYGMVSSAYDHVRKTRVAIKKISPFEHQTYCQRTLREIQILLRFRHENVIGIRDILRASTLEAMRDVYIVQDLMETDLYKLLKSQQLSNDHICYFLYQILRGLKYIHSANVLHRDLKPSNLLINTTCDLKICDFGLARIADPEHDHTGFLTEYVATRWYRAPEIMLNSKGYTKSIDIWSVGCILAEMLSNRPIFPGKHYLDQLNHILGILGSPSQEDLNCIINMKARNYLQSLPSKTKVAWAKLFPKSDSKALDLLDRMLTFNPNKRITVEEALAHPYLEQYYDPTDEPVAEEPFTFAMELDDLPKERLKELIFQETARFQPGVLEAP
Homeodomain-interacting protein kinase 1 (Homo sapiens), sequence (Q86Z02 whole entry, looked up): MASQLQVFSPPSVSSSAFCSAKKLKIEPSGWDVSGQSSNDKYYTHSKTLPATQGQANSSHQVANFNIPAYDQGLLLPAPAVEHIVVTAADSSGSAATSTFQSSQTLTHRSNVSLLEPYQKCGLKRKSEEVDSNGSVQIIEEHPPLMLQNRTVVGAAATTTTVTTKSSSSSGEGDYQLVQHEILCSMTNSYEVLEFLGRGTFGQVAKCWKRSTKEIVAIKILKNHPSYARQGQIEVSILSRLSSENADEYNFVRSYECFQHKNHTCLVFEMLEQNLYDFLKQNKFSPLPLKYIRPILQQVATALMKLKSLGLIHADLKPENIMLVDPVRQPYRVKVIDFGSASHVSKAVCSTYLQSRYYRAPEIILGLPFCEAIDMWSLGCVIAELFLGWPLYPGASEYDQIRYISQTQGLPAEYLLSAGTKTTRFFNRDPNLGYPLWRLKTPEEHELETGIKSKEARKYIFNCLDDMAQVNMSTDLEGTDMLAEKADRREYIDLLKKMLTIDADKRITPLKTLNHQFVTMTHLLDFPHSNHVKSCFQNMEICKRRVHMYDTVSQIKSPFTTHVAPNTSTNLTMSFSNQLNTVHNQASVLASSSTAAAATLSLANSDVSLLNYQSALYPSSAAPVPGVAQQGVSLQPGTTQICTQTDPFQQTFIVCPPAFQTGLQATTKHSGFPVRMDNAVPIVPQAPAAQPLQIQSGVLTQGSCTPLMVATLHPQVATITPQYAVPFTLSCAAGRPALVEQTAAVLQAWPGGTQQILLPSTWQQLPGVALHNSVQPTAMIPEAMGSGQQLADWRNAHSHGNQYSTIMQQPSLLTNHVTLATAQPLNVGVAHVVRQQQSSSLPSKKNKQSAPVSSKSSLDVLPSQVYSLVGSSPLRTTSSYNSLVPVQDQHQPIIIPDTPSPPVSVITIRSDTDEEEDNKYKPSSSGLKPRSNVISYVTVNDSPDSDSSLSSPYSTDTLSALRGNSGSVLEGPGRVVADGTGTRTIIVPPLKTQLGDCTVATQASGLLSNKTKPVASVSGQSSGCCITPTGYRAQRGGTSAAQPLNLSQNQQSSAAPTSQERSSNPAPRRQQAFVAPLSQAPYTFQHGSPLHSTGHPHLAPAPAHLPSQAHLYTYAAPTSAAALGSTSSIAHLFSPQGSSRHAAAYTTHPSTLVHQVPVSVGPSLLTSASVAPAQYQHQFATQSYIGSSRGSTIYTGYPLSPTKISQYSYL
Mitogen-activated protein kinase 9 (Homo sapiens), sequence (P45984 whole entry, looked up): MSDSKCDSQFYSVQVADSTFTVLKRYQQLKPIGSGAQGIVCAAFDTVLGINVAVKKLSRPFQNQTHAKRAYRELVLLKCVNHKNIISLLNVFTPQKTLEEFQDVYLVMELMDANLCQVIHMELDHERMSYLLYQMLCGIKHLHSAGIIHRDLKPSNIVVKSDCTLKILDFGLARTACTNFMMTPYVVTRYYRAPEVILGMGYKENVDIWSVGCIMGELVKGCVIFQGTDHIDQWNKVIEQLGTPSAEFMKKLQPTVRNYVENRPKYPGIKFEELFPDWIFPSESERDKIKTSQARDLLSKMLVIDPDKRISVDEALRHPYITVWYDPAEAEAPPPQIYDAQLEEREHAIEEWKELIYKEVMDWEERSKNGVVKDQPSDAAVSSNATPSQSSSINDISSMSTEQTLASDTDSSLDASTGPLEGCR
Dual specificity tyrosine-phosphorylation-regulated kinase 1B (Homo sapiens), sequence (Q9Y463 whole entry, looked up): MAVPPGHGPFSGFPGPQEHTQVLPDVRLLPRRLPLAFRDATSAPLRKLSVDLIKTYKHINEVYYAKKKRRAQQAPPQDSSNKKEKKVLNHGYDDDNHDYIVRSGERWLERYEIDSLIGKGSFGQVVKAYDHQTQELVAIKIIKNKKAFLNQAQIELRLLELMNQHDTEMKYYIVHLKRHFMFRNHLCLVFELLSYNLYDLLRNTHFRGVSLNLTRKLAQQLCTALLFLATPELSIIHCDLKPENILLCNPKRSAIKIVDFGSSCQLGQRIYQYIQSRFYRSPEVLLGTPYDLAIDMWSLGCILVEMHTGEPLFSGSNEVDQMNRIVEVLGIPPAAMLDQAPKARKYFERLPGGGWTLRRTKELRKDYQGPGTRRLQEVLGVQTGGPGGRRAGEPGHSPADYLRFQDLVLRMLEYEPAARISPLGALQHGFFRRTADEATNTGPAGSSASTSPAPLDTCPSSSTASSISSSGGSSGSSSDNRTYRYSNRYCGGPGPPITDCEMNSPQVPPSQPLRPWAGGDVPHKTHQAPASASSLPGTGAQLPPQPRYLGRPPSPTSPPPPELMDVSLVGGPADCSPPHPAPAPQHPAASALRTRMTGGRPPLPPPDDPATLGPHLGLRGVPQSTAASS
Mitogen-activated protein kinase 1 (Homo sapiens), sequence (P28482 whole entry): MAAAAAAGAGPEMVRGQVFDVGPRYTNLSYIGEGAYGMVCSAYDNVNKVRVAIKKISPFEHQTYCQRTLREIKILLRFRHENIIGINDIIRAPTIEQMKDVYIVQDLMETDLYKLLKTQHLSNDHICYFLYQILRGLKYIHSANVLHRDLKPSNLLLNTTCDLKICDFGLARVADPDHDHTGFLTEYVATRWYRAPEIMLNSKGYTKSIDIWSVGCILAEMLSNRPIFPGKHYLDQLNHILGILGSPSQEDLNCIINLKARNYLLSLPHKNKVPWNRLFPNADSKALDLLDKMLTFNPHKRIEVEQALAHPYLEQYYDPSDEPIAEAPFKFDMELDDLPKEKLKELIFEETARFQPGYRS
Glycogen synthase kinase-3 beta (Homo sapiens), sequence (P49841 whole entry, looked up): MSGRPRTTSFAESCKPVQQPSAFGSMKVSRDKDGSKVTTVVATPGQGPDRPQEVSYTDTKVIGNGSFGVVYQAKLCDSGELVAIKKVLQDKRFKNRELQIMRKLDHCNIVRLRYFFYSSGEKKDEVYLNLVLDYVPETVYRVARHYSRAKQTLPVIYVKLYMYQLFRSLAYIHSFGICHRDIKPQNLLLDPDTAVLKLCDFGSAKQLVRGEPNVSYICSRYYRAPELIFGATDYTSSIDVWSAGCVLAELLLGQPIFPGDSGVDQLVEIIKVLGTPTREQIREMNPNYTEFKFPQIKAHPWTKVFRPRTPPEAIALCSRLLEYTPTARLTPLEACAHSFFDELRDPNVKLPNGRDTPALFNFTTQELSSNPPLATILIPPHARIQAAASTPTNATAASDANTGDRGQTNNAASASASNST
Glycogen synthase kinase-3 alpha (Homo sapiens), sequence (P49840 2-483 limits assumed): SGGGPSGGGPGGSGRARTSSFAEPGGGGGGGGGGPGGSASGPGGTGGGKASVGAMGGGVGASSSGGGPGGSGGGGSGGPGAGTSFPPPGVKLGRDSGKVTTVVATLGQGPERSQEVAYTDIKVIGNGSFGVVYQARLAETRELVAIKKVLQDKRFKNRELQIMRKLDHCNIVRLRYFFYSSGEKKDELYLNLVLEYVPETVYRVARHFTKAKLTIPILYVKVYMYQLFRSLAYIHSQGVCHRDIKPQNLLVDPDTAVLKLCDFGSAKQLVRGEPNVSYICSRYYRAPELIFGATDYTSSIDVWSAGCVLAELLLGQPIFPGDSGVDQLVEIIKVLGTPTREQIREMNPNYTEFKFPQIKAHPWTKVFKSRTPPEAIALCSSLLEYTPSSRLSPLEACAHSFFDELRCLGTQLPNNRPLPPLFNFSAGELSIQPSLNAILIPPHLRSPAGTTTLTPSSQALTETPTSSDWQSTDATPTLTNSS

In general, inhibition refers to the change of the read-out against control, counted positive when it falls. `O=C(Nc1n[nH]c2cc(-c3ccc(F)cc3)ccc12)C1CC1`: the inhibition in assay [1] turned out to be 1.03%; in assay [2], 3.64%; in assay [3], 11%; in assay [4], 1.08%; in assay [5] it was 7.73%; in assay [6], 2.57%. The inhibition in assay [7] was 2.75%; in assay [8], 3.8%; in [9], 14.7%; in assay [10] it was 2.61%; in assay [11], 14.9%; in assay [12], -2.89%. Also, the inhibition came out at 2.09% in assay [13]; 0.01% in assay [14]; 1.78% in assay [15]; 2.97% in [16]; 3.68% in assay [17]; 1.79% in [18]. For the same compound, the inhibition in assay [19] stood at 4.65%; in [20], 1.72%.
Regarding `CN(C)CCOc1ccc(-c2nc(-c3ccncc3)c(-c3ccc4c(c3)CC/C4=N\O)[nH]2)cc1`, the inhibition in assay [1] amounted to 3.66%; in assay [2], 4.17%; in assay [3], 8.33%; in assay [4], 2.86%; in [5], 5.07%; in [6], 2.04%. For the same compound, the inhibition in assay [7] stood at 4.1%; in [8] it was 5.08%; in assay [9] it was 9.93%; in assay [10], 4.7%; in [11] it was 9.68%; in assay [12], 6%. Also, the inhibition was 17.8% in [13]; 3.76% in assay [14]; 8.61% in assay [15]; -0.13% in [16]; 6.51% in assay [17]; 3.96% in [18]. Besides, the inhibition in [19] was determined as 2.88%; in [20], 1.97%.
On to `COc1ccc(-c2cc3c(N)ncnc3o2)cc1`, for which the inhibition came out at 11.4% in assay [1]; 4.26% in assay [2]; 22.7% in assay [3]; 5.2% in assay [4]; 12% in [5]; 0.06% in assay [6]. Also, the inhibition in assay [7] worked out at 18.5%; in assay [8] it was 5.87%; in [9] it was 7.92%; in assay [10], 5.53%; in assay [11], 8%; in [12], 0%. Besides, the inhibition in assay [13] was 5.4%; in [14] it was 2.36%; in assay [15], 16.5%; in assay [16], -0.62%; in [17], -0.18%; in assay [18], 1%. Also, the inhibition in [19] is 0.69%; in assay [20], -1.53%.
`CCc1nn2ncccc2c1-c1ccnc(NC2CC2)n1`: the inhibition in assay [1] worked out at 0.97%; in assay [2] it was 1.95%; in [3] it was 4.71%; in assay [4], 1.01%; in assay [5], 5.27%; in assay [6] it was 1.81%. The inhibition was 10.9% in assay [7]; 6.96% in [8]; 9.03% in assay [9]; 6.18% in assay [10]; 7.53% in assay [11]; -1.75% in assay [12]. The inhibition came out at 9.32% in [13]; 2.35% in assay [14]; 20.9% in assay [15]; 2.47% in assay [16]; 5.7% in assay [17]; 1.85% in [18]. Besides, the inhibition was 3.78% in assay [19] and -0.55% in [20].
Regarding `CS(=O)(=O)CCNCc1coc(-c2ccc3ncnc(Nc4ccc(OCc5ccccc5)cc4)c3c2)c1`, the inhibition was 0.66% in [1]; 1.48% in assay [2]; 2.33% in [3]; -0.25% in [4]; 1.83% in [5]; 3.02% in assay [6]. The inhibition is 4.76% in assay [7]; 2.99% in [8]; 4.78% in assay [9]; 2.21% in [10]; 6.33% in assay [11]; -1.59% in assay [12]. Besides, the inhibition in [13] worked out at 2.97%; in [14], 0.96%; in assay [15], 8.92%; in assay [16] it was 1.82%; in assay [17], 2.72%; in assay [18], 2.46%. Moreover, the results for the inhibition in assay [19] and in assay [20] were 3.11% and 3.44%, respectively.
Regarding `O=S(=O)(CCNCc1ccc(-c2ccc3ncnc(Nc4ccc(OCc5cccc(F)c5)c(Cl)c4)c3c2)o1)c1ccccc1`, the inhibition in [1] is -0.68%; in [2] it was 3.49%; in assay [3] it was 5.29%; in assay [4] it was -0.71%; in assay [5], 0.19%; in [6], 3.86%. In addition, the inhibition in [7] was determined as 2.88%; in assay [8], 3.49%; in [9] it was 4.1%; in assay [10], 2.66%; in assay [11], 2.57%; in assay [12], 0.47%. In addition, the inhibition turned out to be 4.11% in [13]; 3.74% in assay [14]; 5.4% in assay [15]; 5.87% in assay [16]; 5.2% in assay [17]; 7.56% in assay [18]. Further, the inhibition in assay [19] was found to be 8.99%; in assay [20] it was 6.61%.
As to `CNC(=O)c1cccc(C#Cc2cncnc2Nc2ccc(OCc3cccc(F)c3)c(Cl)c2)c1`, the inhibition was -0.52% in [1]; -0.33% in assay [2]; 1.36% in assay [3]; 0.13% in [4]; 1% in assay [5]; 0.97% in assay [6]. Moreover, the inhibition in assay [7] was 1.82%; in [8], 1.09%; in assay [9], 3.8%; in [10], 0.4%; in [11] it was 6.56%; in assay [12] it was 1.69%. The inhibition in assay [13] is 4.07%; in [14], 1.01%; in assay [15], 4.65%; in assay [16] it was -2.46%; in assay [17], 1.25%; in assay [18], 1.53%. In addition, the inhibition in assay [19] was 0.6%; in [20] it was 2.46%.

These data come from ChEMBL document CHEMBL1961873, “Compounds: GSK PKIS; Assays: Nanosyn kinase panel” (2012).
